Source: PubChem BioAssay (EPA / NIEHS)
Calls of active or inactive are those of the source. Rule for the calls: active = hit-call score of the fitted dose curve at least 0.9, where 1 is the maximum; inactive = score below 0.9.

How the values were obtained:
Details in all cases: mRNA level, 48 h; actives raise or lower the signal
[1] = read-out: Bcl-2 (BAD) gene, BAD (gene 572); experiment: LTEA_HepaRG_BAD: Life Technologies and Expression Analysis (LTEA) Assay for Bcl-2 (BAD) gene using HepaRG (AID 2283469)
How it was run: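 Activity values reflect up- or down-regulation of BAD mRNA in human HepaRG hepatic cells treated 48 h in serum-free medium, with eight-point half-log dosing capped at 100 uM and 0.5% DMSO vehicle.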

[2] = read-out: Bcl-2 (BAX) gene, BAX (gene 581); experiment: LTEA_HepaRG_BAX: Life Technologies and Expression Analysis (LTEA) Assay for Bcl-2 (BAX) gene using HepaRG (AID 2283470)
How it was run: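 Human HepaRG cells treated in duplicate for 48 h across eight concentrations (max 100 uM, 0.5% DMSO); BAX expression measured by qRT-PCR.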

[3] = read-out: adenosine kinase (ADK) gene, ADK (gene 132); experiment: LTEA_HepaRG_ADK: Life Technologies and Expression Analysis (LTEA) Assay for adenosine kinase (ADK) gene using HepaRG (AID 2283471)
How it was run: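 Differentiated HepaRG cells dosed 48 h in serum-free induction medium, 0.5% DMSO vehicle, eight half-log concentrations from 100 uM, in duplicate. ADK mRNA by TaqMan qRT-PCR normalised to ACTB, GAPDH, POLR2A; bidirectional fit versus DMSO.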

[4] = read-out: Alpha-fetoprotein (AFP) gene, AFP (gene 174); experiment: LTEA_HepaRG_AFP: Life Technologies and Expression Analysis (LTEA) Assay for Alpha-fetoprotein (AFP) gene using HepaRG (AID 2283472)
How it was run: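 Measures AFP mRNA change in HepaRG after 48 h chemical exposure (8 half-log concentrations, highest 100 uM, 0.5% DMSO). Fold change relative to DMSO, fitted in both directions.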

[5] = read-out: Apolipoprotein A-V (APOA5) gene, APOA5 (gene 116519); experiment: LTEA_HepaRG_APOA5: Life Technologies and Expression Analysis (LTEA) Assay for Apolipoprotein A-V (APOA5) gene using HepaRG (AID 2283474)
How it was run: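 HepaRG, 48 h chemical exposure in serum-free induction medium, 8-pt half-log series (top 100 uM), 0.5% DMSO vehicle, duplicates. Readout: APOA5 mRNA by qRT-PCR, housekeeping-normalized; bidirectional fit vs DMSO baseline.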

[6] = read-out: Apoptosis regulator Bcl-2 (Homo sapiens) (UniProt P10415); experiment: LTEA_HepaRG_BCL2: Life Technologies and Expression Analysis (LTEA) Assay for Bcl-2 gene using HepaRG (AID 2283475)
How it was run: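 Each chemical was tested in duplicate on HepaRG cultures held in serum-free induction medium for 48 h, highest concentration 100 uM with half-log dilutions. Transcript levels came from multiplexed qRT-PCR, normalised to housekeeping genes; activity was scored in either direction relative to DMSO.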

[7] = read-out: Bcl-2 (BID) gene, BID (gene 637); experiment: LTEA_HepaRG_BID: Life Technologies and Expression Analysis (LTEA) Assay for Bcl-2 (BID) gene using HepaRG (AID 2283476)
How it was run: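 Assay used HepaRG hepatic cells treated 48 h in serum-free medium with half-log dilutions from 100 uM. Endpoint: BID mRNA, qRT-PCR, normalized to ACTB/GAPDH/POLR2A.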

Caspase-3 (Homo sapiens) = Caspase-3 (Homo sapiens) (UniProt P42574); experiment: LTEA_HepaRG_CASP3: Life Technologies and Expression Analysis (LTEA) Assay for cysteine-aspartic acid protease (CASP3) using HepaRG (AID 2283477)
Chain of Caspase-3 (Homo sapiens) (P42574 whole entry, looked up): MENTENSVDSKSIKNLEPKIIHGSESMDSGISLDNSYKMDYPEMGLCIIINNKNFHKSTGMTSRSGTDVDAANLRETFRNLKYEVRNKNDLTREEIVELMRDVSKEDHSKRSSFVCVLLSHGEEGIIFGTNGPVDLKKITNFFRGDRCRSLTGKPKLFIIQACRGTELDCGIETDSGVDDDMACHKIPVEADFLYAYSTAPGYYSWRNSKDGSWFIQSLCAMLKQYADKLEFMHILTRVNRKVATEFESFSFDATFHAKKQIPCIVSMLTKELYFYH
How it was run: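 HepaRG, 48 h exposure, 8 conc. (top 100 uM, half-log steps, duplicate), 0.5% DMSO vehicle; qRT-PCR of CASP3 transcript, housekeeping-normalised (ACTB/GAPDH/POLR2A); bidirectional curve fit vs DMSO baseline.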

[8] = read-out: Cytochrome P450 (CYP1A2), CYP1A2 (gene 1544); experiment: LTEA_HepaRG_CYP1A2: Life Technologies and Expression Analysis (LTEA) Assay for Cytochrome P450 (CYP1A2) using HepaRG (AID 2283479)
How it was run: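 HepaRG, 48 h exposure, top 100 uM, half-log 8-pt, 0.5% DMSO vehicle, duplicates. Readout: TaqMan qRT-PCR of CYP1A2 mRNA, housekeeping-normalized (ACTB/GAPDH/POLR2A). Gain/loss fit relative to DMSO baseline.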

[9] = read-out: cysteine-aspartic acid protease (CASP8), CASP8 (gene 841); experiment: LTEA_HepaRG_CASP8: Life Technologies and Expression Analysis (LTEA) Assay for cysteine-aspartic acid protease (CASP8) using HepaRG (AID 2283480)
How it was run: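 Concentration-response in duplicate up to 100 uM (half-log steps, 0.5% DMSO) on differentiated HepaRG cultures for 48 h. Expression change of CASP8 mRNA is determined by TaqMan qRT-PCR with housekeeping-gene normalization.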

[10] = read-out: Cytochrome P450 (CYP2B6), CYP2B6 (gene 1555); experiment: LTEA_HepaRG_CYP2B6: Life Technologies and Expression Analysis (LTEA) Assay for Cytochrome P450 (CYP2B6) using HepaRG (AID 2283481)
How it was run: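 Read-out is CYP2B6 mRNA by TaqMan qRT-PCR, normalized to three housekeeping genes and fitted bidirectionally against 0.5% DMSO baseline. Human HepaRG cells received test chemicals for 48 h, top concentration 100 uM, half-log dilutions.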

[11] = read-out: Cytochrome P450 2C19 (Homo sapiens) (UniProt P33261); experiment: LTEA_HepaRG_CYP2C19: Life Technologies and Expression Analysis (LTEA) Assay for CYP2C19 using HepaRG (AID 2283482)
How it was run: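 HepaRG, 48 h chemical exposure, 8-pt half-log series from 100 uM in 0.5% DMSO, duplicates. Readout: CYP2C19 mRNA by TaqMan qRT-PCR, housekeeping-normalized. Bidirectional fit vs DMSO baseline; phenobarbital 1mM as induction control.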

CYP2C8 (gene 1558) = experiment: LTEA_HepaRG_CYP2C8: Life Technologies and Expression Analysis (LTEA) Assay for CYP2C8 using HepaRG (AID 2283483)
How it was run: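 This is a transcriptional endpoint in HepaRG cultures: 48 h exposure, highest concentration 100 uM. CYP2C8 mRNA is quantified by TaqMan qRT-PCR.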

CYP2C9 (gene 1559) = experiment: LTEA_HepaRG_CYP2C9: Life Technologies and Expression Analysis (LTEA) Assay for CYP2C9 using HepaRG (AID 2283484)
How it was run: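 Eight-point concentration-response (highest 100 uM, half-log dilutions) in HepaRG cells for 48 h; CYP2C9 expression by qRT-PCR normalized to ACTB, GAPDH, POLR2A. Bidirectional fit, DMSO baseline.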

CYP2E1 (gene 1571) = experiment: LTEA_HepaRG_CYP2E1: Life Technologies and Expression Analysis (LTEA) Assay for CYP2E1 using HepaRG (AID 2283485)
How it was run: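 Assay uses 48 h exposure of HepaRG hepatic cells, eight concentrations to 100 uM. Expression of CYP2E1 is quantified by TaqMan qRT-PCR with ACTB, GAPDH and POLR2A normalization; curves fitted in both directions relative to vehicle.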

CYP4A11 (gene 1579) = experiment: LTEA_HepaRG_CYP4A11: Life Technologies and Expression Analysis (LTEA) Assay for CYP4A11 using HepaRG (AID 2283486)
How it was run: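 CYP4A11 transcript levels were quantified by TaqMan qRT-PCR after HepaRG human liver cells were treated for 48 hours with test chemicals (top 100 uM, half-log dilutions, 0.5% DMSO). Gain or loss of signal was fitted relative to DMSO.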

[12] = read-out: Cytochrome P450 3A4 (Homo sapiens) (UniProt P08684); experiment: LTEA_HepaRG_CYP3A4: Life Technologies and Expression Analysis (LTEA) Assay for CYP3A4 using HepaRG (AID 2283487)
How it was run: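 Differentiated HepaRG cells in serum-free induction medium exposed in duplicate for 48 h to 8 half-log concentrations up to 100 uM in 0.5% DMSO. CYP3A4 mRNA measured by qRT-PCR normalized to ACTB, GAPDH and POLR2A; bidirectional fit versus DMSO.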

[13] = read-out: DNA damage-inducible transcript 3 (DDIT3), DDIT3 (gene 1649); experiment: LTEA_HepaRG_DDIT3: Life Technologies and Expression Analysis (LTEA) Assay for DNA damage-inducible transcript 3 (DDIT3) using HepaRG (AID 2283488)
How it was run: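 Eight-point concentration-response (100 uM highest, half-log dilutions) in HepaRG, 48 h, duplicate wells. Endpoint: qRT-PCR mRNA, normalized (ACTB, GAPDH, POLR2A), bidirectional fitting with DMSO as baseline.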

Measured: AC50

Chain of Cytochrome P450 3A4 (Homo sapiens) (P08684 whole entry, looked up): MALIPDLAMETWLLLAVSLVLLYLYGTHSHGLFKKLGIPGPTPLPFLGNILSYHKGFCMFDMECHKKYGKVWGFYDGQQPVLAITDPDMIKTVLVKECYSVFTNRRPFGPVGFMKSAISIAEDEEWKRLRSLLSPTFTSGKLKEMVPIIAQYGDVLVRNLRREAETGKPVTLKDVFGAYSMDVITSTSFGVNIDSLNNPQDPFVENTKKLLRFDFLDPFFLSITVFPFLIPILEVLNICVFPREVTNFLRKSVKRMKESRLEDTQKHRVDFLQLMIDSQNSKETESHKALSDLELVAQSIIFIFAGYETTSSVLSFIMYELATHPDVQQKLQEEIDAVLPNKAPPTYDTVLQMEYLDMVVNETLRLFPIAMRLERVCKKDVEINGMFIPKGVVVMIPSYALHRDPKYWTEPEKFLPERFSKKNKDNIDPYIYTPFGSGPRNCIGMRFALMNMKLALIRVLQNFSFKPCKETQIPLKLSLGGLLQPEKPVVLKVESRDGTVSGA
Chain of Cytochrome P450 2C19 (Homo sapiens) (P33261 whole entry, looked up): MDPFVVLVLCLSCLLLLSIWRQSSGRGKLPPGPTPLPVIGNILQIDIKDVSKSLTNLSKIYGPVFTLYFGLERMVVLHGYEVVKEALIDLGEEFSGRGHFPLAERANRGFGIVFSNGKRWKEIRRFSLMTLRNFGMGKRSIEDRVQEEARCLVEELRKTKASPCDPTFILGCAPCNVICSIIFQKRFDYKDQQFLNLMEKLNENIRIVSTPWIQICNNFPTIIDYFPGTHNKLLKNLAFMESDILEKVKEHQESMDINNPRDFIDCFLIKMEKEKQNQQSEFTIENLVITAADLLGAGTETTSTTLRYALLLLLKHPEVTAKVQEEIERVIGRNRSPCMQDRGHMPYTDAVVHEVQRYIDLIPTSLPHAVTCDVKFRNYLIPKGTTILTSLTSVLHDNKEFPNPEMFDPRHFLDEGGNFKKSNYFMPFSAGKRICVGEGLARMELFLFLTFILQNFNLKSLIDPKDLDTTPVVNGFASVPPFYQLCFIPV
Chain of Apoptosis regulator Bcl-2 (Homo sapiens) (P10415 whole entry, looked up): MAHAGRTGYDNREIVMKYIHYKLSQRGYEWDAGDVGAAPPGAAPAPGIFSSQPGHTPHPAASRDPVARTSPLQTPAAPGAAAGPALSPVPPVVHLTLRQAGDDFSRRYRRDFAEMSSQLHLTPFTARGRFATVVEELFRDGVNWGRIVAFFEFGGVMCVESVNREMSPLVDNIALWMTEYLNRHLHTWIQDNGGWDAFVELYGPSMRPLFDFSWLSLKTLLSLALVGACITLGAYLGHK

CCNc1nc(Cl)nc(NC(C)C)n1
active: [8] 50 µM | [10] 2.34 µM | [11] 15.2 µM | CYP2C8 (gene 1558) 31.5 µM | CYP2E1 (gene 1571) 16.6 µM | CYP4A11 (gene 1579) 50 µM | [12] 15.7 µM
inactive: all other assays above

CCCC1COC(Cn2cncn2)(c2ccc(Cl)cc2Cl)O1 (stereo not given)
inactive: [1] | [3] | [7] | Caspase-3 (Homo sapiens) | [9]
active: [2] 81 µM | [4] 24 µM | [5] 47.4 µM | [6] 33.7 µM | [8] 50 µM | [10] 30.9 µM | [11] 74.5 µM | CYP2C8 (gene 1558) 36.4 µM | CYP2C9 (gene 1559) 34.8 µM | CYP2E1 (gene 1571) 13.5 µM | CYP4A11 (gene 1579) 34.7 µM | [13] 30.7 µM

CCOc1cc(Oc2ccc(C(F)(F)F)cc2Cl)ccc1[N+](=O)[O-]
active: [4] 39.1 µM | [5] 30.8 µM | [6] 33.5 µM | [8] 5.27 µM | [10] 34.4 µM | [11] 69.3 µM | CYP2C8 (gene 1558) 74.2 µM | CYP2C9 (gene 1559) 35.7 µM | CYP2E1 (gene 1571) 24.8 µM | CYP4A11 (gene 1579) 41.6 µM | [12] 12.2 µM | [13] 78 µM
inactive: [1] | [2] | [3] | [7] | Caspase-3 (Homo sapiens) | [9]

Fc1ccc(Oc2ccnc3cc(Cl)cc(Cl)c23)cc1
active: [4] 89 µM | [8] 14.1 µM | [10] 11.9 µM | CYP2C8 (gene 1558) 86.6 µM | CYP2C9 (gene 1559) 86.8 µM | CYP2E1 (gene 1571) 77.7 µM | CYP4A11 (gene 1579) 70.1 µM | [13] 65.1 µM
inactive: all other assays above

CCCCC(CC)COC(=O)c1ccccc1C(=O)OCC(CC)CCCC (stereo not given)
active: [8] 50 µM | [10] 19 µM
not listed: [12]
inactive: all other assays above

CCOP(=S)(OCC)SCn1c(=O)oc2cc(Cl)ccc21
active: [8] 75.3 µM | [10] 17.7 µM
inactive: all other assays above

CCOC(=O)C(Cl)Cc1cc(-n2nc(C)n(C(F)F)c2=O)c(F)cc1Cl (stereo not given)
active: [10] 50 µM | [11] 41.1 µM | CYP2C8 (gene 1558) 23.3 µM | CYP2C9 (gene 1559) 25.5 µM | [12] 18.7 µM
inactive: all other assays above

CCCCNC(=O)OCC#CI
active: [3] 50 µM | [8] 31.1 µM | [10] 30.6 µM | [11] 50 µM | CYP2C8 (gene 1558) 50 µM | CYP2C9 (gene 1559) 21.5 µM
inactive: all other assays above

CCON=C(CC)C1=C(O)CC(c2c(C)cc(C)cc2C)CC1=O (stereo not given)
active: [10] 29.5 µM | [11] 23.5 µM | CYP2C8 (gene 1558) 50 µM | CYP2E1 (gene 1571) 43.6 µM | CYP4A11 (gene 1579) 25 µM
not listed: [12]
inactive: all other assays above

CC(Oc1ccc(Cl)cc1Cl)C(=O)O (stereo not given)
active: CYP4A11 (gene 1579) 71.5 µM
inactive: all other assays above

COP(N)(=O)SC (stereo not given)
inactive: all assays above
